Source: PubChem BioAssay AID1159580 (chemical genetic matrix, 2015)
Where “and” joins values, the source holds several entries; their conditions need not be identical. Identical values can stand only once. The whole screen tested about 5,500 compounds, of which about 2,000 (36%) were called active. Roughly 18% stayed inconclusive and do not appear here. Rule as the data show it: active = normalized growth mostly below about 0.91 (no sharp cut-off); inconclusive = no clear call, values can overlap the other calls; inactive = mostly above about 0.92. The list shows a part of the results.

Assay: chemical genetic growth profiling, strain panel (AID 1159580);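 also: tested at 20 µM; growth read once vehicle control cultures reached saturation at 30 °C; 1 = growth at the plate median or of vehicle wells; lower values mean less growth of the strain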
Conditions: S. cerevisiae deletion strains, growth OD

Measured: normalized growth

CNCc1ccccc1
inactive: locus YAL013W, strain DEP1, stronger effect = lower value 0.994 | locus YAL021C, strain ccr4, stronger effect = lower value 1.01 | locus YAL026C, strain drs2, stronger effect = lower value 1.02 | locus YAL030W, strain snc1, stronger effect = lower value 1.02 | locus YBL061C, strain skt5, stronger effect = lower value 1.03 | locus YBR009C, strain hhf1, stronger effect = lower value 1.02 | locus YBR021W, strain FUR4, stronger effect = lower value 1.03 | locus YBR023C, strain chs3, stronger effect = lower value 1.03 | locus YBR171W, strain sec66, stronger effect = lower value 1.03 | locus YBR229C, strain ROT2, stronger effect = lower value 0.965 | locus YBR231C, strain swc5, stronger effect = lower value 1.01 | locus YBR279W, strain paf1, stronger effect = lower value 1.02 | locus YCL011C, strain gbp2, stronger effect = lower value 1.02 | locus YCL016C, strain dcc1, stronger effect = lower value 1.02 | locus YCL029C, strain bik1, stronger effect = lower value 0.984 | locus YCL061C, strain MRC1, stronger effect = lower value 1.01 | locus YCL069W, strain vba3, stronger effect = lower value 1.02 | locus YCR088W, strain abp1, stronger effect = lower value 1.03 | locus YDL005C, strain med2, stronger effect = lower value 1.02 | locus YDL035C, strain GPR1, stronger effect = lower value 1 | locus YDL040C, strain nat1, stronger effect = lower value 1 | locus YDL074C, strain BRE1, stronger effect = lower value 1.05 | locus YDL101C, strain DUN1, stronger effect = lower value 0.982 | locus YDL134C, strain PPH21, stronger effect = lower value 0.992 | locus YDL185W, strain tfp1, stronger effect = lower value 0.987 | locus YDL192W, strain arf1, stronger effect = lower value 0.997 | locus YDR001C, strain nth1, stronger effect = lower value 1.02 | locus YDR069C, strain doa4, stronger effect = lower value 1.01 | locus YDR101C, strain arx1, stronger effect = lower value 1.05 | locus YDR137W, strain rgp1, stronger effect = lower value 1.04 | locus YDR159W, strain sac3, stronger effect = lower value 1.05 | locus YDR162C, strain NBP2, stronger effect = lower value 0.957 | locus YDR195W, strain ref2 0.999 | locus YDR297W, strain sur2, stronger effect = lower value 1.02 | locus YDR318W, strain mcm21, stronger effect = lower value 0.965 | locus YDR334W, strain swr1, stronger effect = lower value 1.03 | locus YDR335W, strain msn5, stronger effect = lower value 1.02 | locus YDR388W, stronger effect = lower value 1.01 | locus YDR392W, strain spt3, stronger effect = lower value 1.01 | locus YDR502C, strain sam2, stronger effect = lower value 1 | locus YEL003W, strain gim4, stronger effect = lower value 1.02 | locus YEL037C, strain rad23, stronger effect = lower value 1.02 | locus YEL061C, strain CIN8 (second series), stronger effect = lower value 1.03 | locus YEL061C, strain CIN8, stronger effect = lower value 0.996 | locus YER015W, strain faa2, stronger effect = lower value 1.01 | locus YER016W, strain bim1, stronger effect = lower value 1.02 | locus YER110C, stronger effect = lower value 0.99 | locus YER111C, strain swi4, stronger effect = lower value 1.02 | locus YER155C, strain BEM2 (second series), stronger effect = lower value 1.02 | locus YER155C, strain BEM2, stronger effect = lower value 0.987 | locus YER167W, strain BCK2, stronger effect = lower value 0.988 | locus YFR010W, strain ubp6, stronger effect = lower value 1.04 | locus YGL078C, strain dbp3, stronger effect = lower value 0.999 | locus YGL086W, strain mad1, stronger effect = lower value 1.06 | locus YGL167C, strain pmr1, stronger effect = lower value 1.03 | locus YGL173C, strain kem1, stronger effect = lower value 1.03 | locus YGL227W, strain vid30, stronger effect = lower value 1.03 | locus YGL240W, strain doc1, stronger effect = lower value 1.01 | locus YGL248W, strain PDE1, stronger effect = lower value 0.984 | locus YGL253W, strain hxk2, stronger effect = lower value 1.03 | locus YGR078C, strain PAC10, stronger effect = lower value 0.981 | locus YGR135W, strain pre9, stronger effect = lower value 0.972 | locus YGR229C, strain SMI1, stronger effect = lower value 0.986 | locus YGR252W, strain gcn5, stronger effect = lower value 0.908 | locus YHR013C, strain ard1, stronger effect = lower value 1.03 | locus YHR027C, strain rpn1, stronger effect = lower value 1.04 | locus YHR030C, strain SLT2, stronger effect = lower value 1.01 and 0.986 | locus YHR079C, strain IRE1 (second series), stronger effect = lower value 0.989 | locus YHR079C, strain IRE1, stronger effect = lower value 0.975 | locus YHR094C, strain hxt1, stronger effect = lower value 0.978 | locus YHR129C, strain ARP1, stronger effect = lower value 1 | locus YHR142W, strain chs7, stronger effect = lower value 1.05 | locus YHR200W, strain rpn10, stronger effect = lower value 0.999 | locus YIL066C, strain RNR3, stronger effect = lower value 0.992 | locus YIL073C, strain SPO22, stronger effect = lower value 1.01 | locus YIL125W, strain kgd1, stronger effect = lower value 1 | locus YIR030C, strain dcg1, stronger effect = lower value 0.99 | locus YJL092W, strain hpr5, stronger effect = lower value 1.02 | locus YJL095W, strain BCK1 (second series), stronger effect = lower value 1.02 | locus YJL095W, strain BCK1, stronger effect = lower value 0.95 and 0.974 | locus YJL115W, strain asf1, stronger effect = lower value 1.03 | locus YJL129C, strain trk1, stronger effect = lower value 1.05 | locus YJL134W, strain LCB3, stronger effect = lower value 0.996 | locus YJL154C, strain vps35, stronger effect = lower value 1.03 | locus YJL164C, strain tpk1, stronger effect = lower value 1.01 | locus YJL166W, strain qcr8, stronger effect = lower value 1.02 | locus YJL168C, strain set2, stronger effect = lower value 0.991 | locus YJL187C, strain SWE1 (second series), stronger effect = lower value 0.977 | locus YJL187C, strain SWE1, stronger effect = lower value 1.03 | locus YJR043C, strain POL32, stronger effect = lower value 1
